Compound activity deposited in PubChem by several laboratories.
PAX8 reporter – inhibitors of PAX8-driven TPO luciferase reporter, primary screen, RMG-I cells, single concentration; SteadyGlo, 24 h; inhibition, % at 12.6 µM; 360,000 tested, 1.2% active;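 active = mean replicate inhibition at least 60% with every replicate also reaching 60%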;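 note: luciferase light reporting Pax8 driven TPO promoter activity; plate controls were median of neutral control wells for no effect and mitoxantrone controls for full effect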
LGR2 antag – inhibitors of bursicon-induced LGR2 CRE-luciferase signal, primary screen, cell-based, HEK293, CRE-luciferase reporter, bursicon stimulation | 380,000 tested, 0.35% active | bursicon-stimulated, 4 h | inhibition, % at 9.99 µM | Drosophila bursicon receptor LGR2 (rickets);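 active = drop in luminescence signal, shown as inhibition above about 50% in the replicate tests, limit read from the data, passing the limit was not always enough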;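 note: agonist challenge used bursicon conditioned medium at about half maximal strength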
EWS-Fli inh – EWS/Fli-driven NR0B1 reporter inhibitors, primary screen, A673 cells, NR0B1 luciferase, luminescence, MLPCN library; 350,000 tested, 0.67% active; inhibition, % at 12.6 µM; viability-normalised; AID 651661, 2012;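 active = mean inhibition of at least 50% after viability correction, with every replicate also passing that limit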;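 note: firefly luciferase signal divided by Alamar Blue viability fluorescence both relative to DMSO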
TWEAK Fn14 block – inhibitors of TWEAK-Fn14 signaling, primary screen, luciferase reporter cells, uHTS. TWEAK-stimulated Fn14 reporter cells, luciferase luminescence, 8 h. inhibition, % at 10 µM. 360,000 tested, 2% active; in the data active = inhibition above about 50%
TROY signal inh – inhibitors of TROY-driven NF-kB signaling, primary screen, Q293 LMP1-TROYcd cells, NF-kB luciferase, uHTS. 360,000 tested, 0.98% active. Q293 LMP1-TROYcd NF-kB luciferase reporter, 4 h. inhibition, % at 10 µM;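 active = compounds whose plate-normalised and pattern-corrected inhibition of the luciferase reporter signal at the single screening dose is 50% or more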
Active calls of the source: *; ? = inconclusive; / = no result shown. A selection: hits, their analogues and other compounds. The true share with any hit is near 2.8%.

SMILES	PAX8 reporter	LGR2 antag	EWS-Fli inh	TWEAK Fn14 block	TROY signal inh
Cc1ccc(S(=O)(=O)Nc2ccc3c(c2)C(=O)N([C@@H](C)CO)C[C@@H](C)[C@@H](CN(C)S(=O)(=O)c2ccc(F)cc2)OCCCC[C@@H](C)O3)cc1	68*	-11	-8	/	/
COc1ccc2c3c(n(C)c2c1)[C@H](CO)N(C(=O)C1CCCCC1)CC31CN(C(=O)Nc2cccc(F)c2)C1	2	6	-12	/	/
CN(C)c1ccc(-c2nc3ccccc3c(=O)[nH]2)cc1	81*	66*	62*	24	-60
CCOC(=O)c1c(CSc2nc(C)cc(C)c2C#N)n(C)c2cc(Br)c(OC(C)=O)cc12	10	12	-4	61*	27
Cc1c(/C=N/NC(=O)c2cccnc2)c2ccccc2n1Cc1ccccc1	21	-2	33	56*	12
Cc1cc(C(=O)COC(=O)c2cccnc2Cl)c(C)n1C	-83	?	48	76*	4
C[C@H](CO)N1C[C@H](C)[C@H](CN(C)C(=O)Nc2ccc(F)cc2)OCCCC[C@H](C)Oc2ccc(NC(=O)Nc3ccccc3)cc2C1=O	-14	59*	-8	/	/
C=C(C)C(O)CC/C(C)=C/Cc1c(O)ccc(C(=O)/C=C/c2ccc(O)cc2)c1O (stereo unspecified)	/	17	29	34	65*
O=C(CCCC(=O)OCC(Cl)=C(Cl)Cl)Nc1cccc(F)c1	-10	/	/	3	-7
CCN1C(=O)/C(=C/c2cccs2)SC1=Nc1ccc(OC)cc1	/	/	/	-13	8
O=C(c1ccc(Br)cc1)c1cc([N+](=O)[O-])ccc1N1CCCCC1	97*	/	/	-3	4
Cc1c(CCO)c(=O)n2c([nH]c3ccccc32)c1C#N	-13	14	-2	3	2
Cc1ccc(S(=O)(=O)N(C)C[C@@H]2OCCCC[C@@H](C)Oc3ccc(NS(=O)(=O)c4ccc(Cl)cc4)cc3C(=O)N([C@@H](C)CO)C[C@H]2C)cc1	68*	11	-17	/	/
C[C@H](CO)N1C[C@H](C)[C@@H](CN(C)S(=O)(=O)c2ccc(F)cc2)Oc2ccc(NC(=O)Nc3ccc(C(F)(F)F)cc3)cc2CC1=O	-31	9	-6	/	/
Cc1ccc(S(=O)(=O)Nc2ccc3c(c2)C(=O)N([C@H](C)CO)C[C@H](C)[C@H](CN(C)S(=O)(=O)c2ccc(Cl)cc2)OCCCC[C@H](C)O3)cc1	66*	1	18	/	/
CCC1(C)Cc2ccccc2-c2nc(NCCO)n(-c3ccc(C)cc3)c(=O)c21 (stereo unspecified)	-44	/	/	42	54*
C[C@H](CO)N1C[C@H](C)[C@@H](CN(C)C(=O)NC2CCCCC2)OCCCC[C@H](C)Oc2ccc(NS(C)(=O)=O)cc2C1=O	-6	-23	1	/	/
C#CCN(C[C@@H]1[C@@H](OC(=O)NCc2ccccc2F)[C@@H](OC(=O)NCc2ccccc2F)Cn2c(=O)n(CCCCCC)c(=O)n21)S(=O)(=O)c1ccc(C)cc1	19	-6	9	12	-5
Cc1ccc(N(CC(=O)NCCc2ccc(F)cc2)S(=O)(=O)c2ccc(Cl)c([N+](=O)[O-])c2)c(C)c1	78*	18	5	53*	22
Cc1cc(C(C)(C)CC(C)(C)C)ccc1OCCOCC[N+](C)(C)Cc1ccccc1	72*	38	40	37	42
C[C@@H]1CCCCO[C@H](CN(C)C(=O)C2CCCCC2)[C@@H](C)CN([C@H](C)CO)C(=O)c2cc(NS(=O)(=O)c3ccc(Cl)cc3)ccc2O1	-2	5	2	/	/
CC=Cc1ccc2n(c1=O)C[C@H]1[C@H](CO)[C@@H](C(=O)N3CCc4ccccc4C3)N(C(=O)C3CC3)[C@@H]21 (mixture of isomers)	2	-6	4	/	/
CC(=O)Oc1ccc(Cl)cc1/C=C/c1ccc2ccccc2n1	/	-77	/	31	-41
O=C(CCS(=O)(=O)c1ccccc1)Nc1ncc([N+](=O)[O-])s1	78*	0	-9	15	17
CO[C@@H]1CN(C)C(=O)c2ccc(NS(C)(=O)=O)cc2OC[C@@H](C)N(C(=O)c2ccc3c(c2)OCO3)C[C@@H]1C	-9	13	2	/	/
SMILES	PAX8 reporter	LGR2 antag	EWS-Fli inh	TWEAK Fn14 block	TROY signal inh
COC(=O)Nc1ccc(S(=O)(=O)N2CCCc3ccccc32)cc1	/	/	/	53*	28
C[C@@H]1CN([C@@H](C)CO)C(=O)c2cc(NC(=O)Nc3ccc(C(F)(F)F)cc3)ccc2O[C@@H](C)CCCCO[C@@H]1CN(C)Cc1ccc2c(c1)OCO2	101*	12	0	/	/
CCC(=O)N(C)C[C@H]1Oc2cc(-c3ccc(C#N)cc3)ccc2S(=O)(=O)N([C@H](C)CO)C[C@H]1C	/	11	-14	/	/
COc1ccc(C(=O)CC(=O)C(=O)Nc2ccc(C)cc2Cl)cc1	-19	-8	29	52*	-14
C[C@@H]1CCCCO[C@@H](CN(C)C(=O)Nc2ccc(C(F)(F)F)cc2)[C@@H](C)CN([C@H](C)CO)C(=O)c2cc(NS(=O)(=O)c3ccc(F)cc3)ccc2O1	66*	-2	/	/	/
C[C@@H]1CN([C@@H](C)CO)C(=O)c2cc(NC(=O)CCN3CCOCC3)ccc2O[C@H]1CN(C)Cc1ccc(-c2ccccc2)cc1	-6	4	/	/	/
C[C@@H]1CN([C@H](C)CO)C(=O)c2cc(Br)cnc2O[C@H]1CN(C)Cc1ccncc1	/	-13	0	/	/
O=C(CSc1nnc(SCc2ccccc2)s1)N/N=C/c1c(Cl)cccc1Cl	-13	-21	/	3	-34
COCCNC(=O)C[C@@H]1C[C@H]2c3cc(NS(=O)(=O)c4ccccc4)ccc3O[C@H]2[C@H](CO)O1	-4	22	-1	/	/
Cc1ccc(C#N)c(SCc2ccccc2F)n1	-24	1	-3	-44	-35
C[C@@H]1CN([C@H](C)CO)C(=O)c2cc(NC(=O)Cc3ccccc3)ccc2O[C@@H]1CN(C)Cc1ccc(Oc2ccccc2)cc1	/	4	4	/	/
COc1ccc(NC(=S)NC(NC(=O)c2cccc(Cl)c2)C(Cl)(Cl)Cl)c([N+](=O)[O-])c1 (stereo unspecified)	/	/	/	40	7
Cc1ccc2c(CC(=O)OCC(=O)Nc3ccc(Cl)cn3)coc2c1	119*	-10	7	15	17
Cc1nn(-c2ccccc2)c(N)c1-c1ccccc1	-153	-33	-86	-5	-63
CC(C)Oc1ccccc1C1CC(=O)Nc2cc3c(cc21)OCCO3 (stereo unspecified)	80*	/	/	23	33
C[C@@H]1CCCCO[C@@H](CN(C)S(=O)(=O)c2ccc(Cl)cc2)[C@H](C)CN([C@H](C)CO)C(=O)c2cc(NC(=O)Nc3ccc(C(F)(F)F)cc3)ccc2O1	70*	23	-1	/	/
C[C@H](CO)N1C[C@H](C)[C@@H](CN(C)Cc2ccc(C(F)(F)F)cc2)Oc2ccc(NC(=O)Nc3ccc(C(F)(F)F)cc3)cc2CC1=O	57	9	9	/	/
C[C@H]1CN([C@@H](C)CO)C(=O)c2cc(/C=C/c3ccccc3)cnc2O[C@@H]1CN(C)Cc1cncnc1	/	3	0	/	/
C[C@H](CO)N1C[C@H](C)[C@H](CN(C)S(=O)(=O)c2ccc(Cl)cc2)Oc2ccc(NC(=O)CCN3CCOCC3)cc2CC1=O	/	3	-8	/	/
C[C@H](CO)N1C[C@H](C)[C@@H](CN(C)C(=O)Nc2ccc(F)cc2)Oc2ccc(NC(=O)NC3CCCCC3)cc2CC1=O	-18	11	12	/	/
C[C@H](CO)N1C[C@H](C)[C@@H](CN(C)Cc2ccc(Oc3ccccc3)cc2)Oc2c(NC(=O)c3ccc(-c4nccs4)cc3)cccc2C1=O	/	9	-1	/	/
